Each structure is given as a SMILES string. Active and inactive are the calls of the source. Unless noted, the rule behind the calls is not given here.

What is called viability is a read-out of living cells in per cent, often relative to untreated cells. As usually defined, the inhibition is the relative decrease from the control value, in per cent.

Assay [1] in a line: circadian clock period modulators, cell-based, LOPAC library, luminescence reporter (AID 2774).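 Note: values are relative to mean of DMSO wells on each plate.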 The note with it: circadian reporter cells, at 7 µM, actives lie on both sides.
Assay [2] is described as follows: hESC survival regulators, cell-based (AID 493140).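 Note: cells exposed to compounds for four days before counting.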 The note with it: human embryonic stem cell survival screen; stronger effect = higher value.
Assay [3] is described as follows: liver-stage malaria parasite growth inhibition, primary screen, cell-based, HepG2, luciferase luminescence, HepG2 viability (AID 624349; in the data active = parasite load remaining mostly below about 12%, no sharp cut-off; inactive = mostly above about 10%;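 note: 100% = mean of DMSO negative control wells on the same plate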). The note with it: P. berghei liver stage in HepG2, luciferase luminescence, concentration not given here; parasite load remaining: stronger effect = lower value; viability: measured here: HepG2 viability without parasites.
Assay [4] relates to Hepatitis C virus NS3 helicase. Description: HCV NS3 helicase inhibitors, primary screen, biochemical, fluorescence polarization, LOPAC1280 library (AID 687035; in the data active = inhibition above about 37%). Conditions: Purified HCV NS3 helicase, Cy5-dT15 ssDNA binding fluorescence polarization; stronger effect = higher value; concentration not given here.
Assay [5] is described as follows: Cy5 fluorescence quenching or enhancement artefacts, artefact control for HCV NS3 helicase inhibitor project, biochemical, LOPAC1280 (AID 687037). Conditions: Cy5-DNA-NS3h complex fluorescence interference counterscreen. For orientation: A counterscreen serves to expose hits that act by an unwanted route or on another target.
The nature of assay [6]: sensitizers of A549 cells to miR-34 induction, primary screen, imaging, A549 dox-inducible miR-34, nuclei and caspase counts (AID 1347080;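 active = compounds whose cell count with miR-34 switched on is under 0.7 times the count with it off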). Conditions: A549 miR-34 inducible, Hoechst nuclei count, 48 h.
The nature of assay [7]: phospholipid biosynthesis inhibitors in animal cells, primary screen, cell-based, LOPAC library, screen 4 (AID 1347384). Conditions: phospholipid biosynthesis inhibition screen, at 10 µM.
Assay [8] is described as follows: viability rescue of complex I mutant cybrids, primary screen, cell-based, galactose medium, ATP luminescence (AID 1645843;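 active = z-score of at least 1.8 in each of two replicates, scored against plate mean and spread of sample wells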;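 note: positive z means more ATP and so rescue of galactose-driven cybrid death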). Conditions: complex I mutant cybrid cells, 72 h, stronger effect = higher value.
Setting [9] is: stronger effect = lower value, cell number ratio, induced over uninduced.
[10] abbreviates: measured here: relative caspase fold change +Dox/-Dox.
Setting [11] is: measured here: total cells with miR-34 induction, stronger effect = lower value.
[12] abbreviates: measured here: total cells without miR-34 induction.

Consider `CNCCNS(=O)(=O)c1cccc2cnccc12`, for which, in assay [1], the period change is 0.23 h (inactive). Besides, in assay [2], the survival was 194 (active). In assay [3], the parasite load remaining was 51% (inactive). In assay [3], the viability worked out at 111%. Moreover, the inhibition in assay [4] was -6% (inactive). The fluorescence ratio (interference) in assay [5] was 0.9 (inactive). Besides, the fold change was 1.05 (inactive) in assay [6] (setting [9]) and 1.37 in assay [6] (setting [10]). Further, the cell count in assay [6] (setting [11]) was 10700; in assay [6] (setting [12]), 10200. Also, the compound was classed as inactive in assay [7]. For the same compound, in assay [8], the z-score is -0.89 (inactive).

Turning to `C#CC(N)CCC(=O)O` (stereo not drawn), the period change in assay [1] is 0 h (inactive). Moreover, the inhibition in assay [4] is -1% (inactive). Moreover, the fluorescence ratio (interference) in assay [5] is 1 (inactive). For the same compound, the results for the fold change in assay [6] (setting [9]) and in assay [6] (setting [10]) were 1.04 (inactive) and 2.03, respectively. Also, the values for the cell count in assay [6] (setting [11]) and in assay [6] (setting [12]) were 10600 and 10100, respectively. Further, in assay [7], the compound was classed as inactive. In addition, in assay [8], the z-score is -0.17 (inactive).

On to `COc1cc(OC)c(/C=C2/C(=O)Nc3ccccc32)c(OC)c1`, for which the period change in assay [1] is -0.54 h (inactive). Moreover, the parasite load remaining in assay [3] is 35.9% (inactive). In addition, the viability in assay [3] stood at 78.8%. Besides, the inhibition in assay [4] was -1% (inactive). In addition, the fluorescence ratio (interference) in assay [5] was 1 (inactive). The fold change in assay [6] (setting [9]) was 1.2 (inactive); in assay [6] (setting [10]), 0.628. Further, the cell count in assay [6] (setting [11]) was found to be 2100; in assay [6] (setting [12]) it was 1750. Also, the compound was called inactive in assay [7]. Besides, the z-score in assay [8] is -1.29 (inactive).

`COCCOc1cc2nc[nH]c(=O)c2cc1OCCOC`: the fold change in assay [6] (setting [9]) is 1.02 (inactive); in assay [6] (setting [10]), 1.39. Further, the cell count in assay [6] (setting [11]) is 10200; in assay [6] (setting [12]), 10100. In assay [7], the outcome was inactive. For the same compound, the z-score in assay [8] was 1.01 (inactive).

In the case of `OCC1O[C@H](O)C(Cl)C(O)C1O` (stereo partly drawn), the period change in assay [1] was 0.3 h (inactive). Moreover, in assay [4], the inhibition is -1% (inactive). In addition, the fluorescence ratio (interference) in assay [5] is 1 (inactive). Besides, the fold change in assay [6] (setting [9]) is 0.973 (inactive); in assay [6] (setting [10]), 1.54. Besides, the figures for the cell count in assay [6] (setting [11]) and in assay [6] (setting [12]) were 9780 and 10100, respectively. In addition, the result in assay [7] was inactive. The z-score in assay [8] was -0.395 (inactive).

Turning to `CC1=C(C(=O)O)N2C(=O)[C@@H](NC(=O)C(N)C3=CCC=CC3)[C@H]2SC1` (stereo partly drawn), in assay [1], the period change is -0.045 h (inactive). The inhibition in assay [4] was 0% (inactive). For the same compound, the fluorescence ratio (interference) in assay [5] was 1 (inactive). Moreover, the fold change is 1.02 (inactive) in assay [6] (setting [9]) and 1.79 in assay [6] (setting [10]). The cell count is 10500 in assay [6] (setting [11]) and 10300 in assay [6] (setting [12]). Moreover, the compound was classed as inactive in assay [7]. The z-score in assay [8] is -0.29 (inactive).

On to `CC(N)(C(=O)O)c1ccc(C(=O)O)cc1` (stereo not drawn), for which the period change in assay [1] is -0.11 h (inactive). In assay [4], the inhibition is -2% (inactive). In assay [5], the fluorescence ratio (interference) was 1 (inactive). Besides, the fold change is 1.05 (inactive) in assay [6] (setting [9]) and 1.27 in assay [6] (setting [10]). Also, the cell count in assay [6] (setting [11]) turned out to be 11100; in assay [6] (setting [12]), 10600. The result in assay [7] was inactive. In addition, the z-score in assay [8] was 0.615 (inactive).

Consider `C=C1C(=O)O[C@@H]2[C@H]3O[C@]3(C)CCC=C(C)CC[C@@H]12`, for which the period change in assay [1] is -0.22 h (inactive). Besides, the inhibition in assay [4] was -6% (inactive). In assay [5], the fluorescence ratio (interference) is 1 (inactive). In addition, the fold change in assay [6] (setting [9]) was 1.05 (inactive); in assay [6] (setting [10]) it was 1.06. The results for the cell count in assay [6] (setting [11]) and in assay [6] (setting [12]) were 5750 and 5500, respectively. Moreover, in assay [7], the call was inactive. Moreover, the z-score in assay [8] was -1.27 (inactive).

Consider `O[Si](CCCN1CCCCC1)(c1ccc(F)cc1)C1CCCCC1` (stereo not drawn), for which the period change in assay [1] was -0.3 h (inactive). Besides, in assay [4], the inhibition is -2% (inactive). Besides, in assay [5], the fluorescence ratio (interference) is 1 (inactive). Moreover, the values for the fold change in assay [6] (setting [9]) and in assay [6] (setting [10]) were 0.937 (inactive) and 1.64, respectively. Besides, the values for the cell count in assay [6] (setting [11]) and in assay [6] (setting [12]) were 8140 and 8690, respectively. The compound was classed as inactive in assay [7]. The z-score in assay [8] was -0.95 (inactive).

As for `CCN1C(=O)C=CC1=O`, in assay [1], the period change was 0.135 h (inactive). Moreover, the inhibition in assay [4] is -3% (inactive). Moreover, in assay [5], the fluorescence ratio (interference) is 1 (inactive). Besides, the figures for the fold change in assay [6] (setting [9]) and in assay [6] (setting [10]) were 0.985 (inactive) and 1.06, respectively. In addition, the cell count came out at 9620 in assay [6] (setting [11]) and 9760 in assay [6] (setting [12]). Further, the call in assay [7] was inactive. Also, in assay [8], the z-score was -0.99 (inactive).

For the compound `CC(N)(Cc1ccc(O)cc1)C(=O)O` (stereo not drawn), the period change in assay [1] is -0.14 h (inactive). Further, in assay [4], the inhibition is -1% (inactive). The fluorescence ratio (interference) in assay [5] is 0.9 (inactive). In addition, the fold change in assay [6] (setting [9]) was 1 (inactive); in assay [6] (setting [10]), 0.646. The cell count in assay [6] (setting [11]) and in assay [6] (setting [12]) was 9440 each time. Besides, the result in assay [7] was inactive. Further, in assay [8], the z-score was 1.32 (inactive).

Regarding `[N-]=[N+]=Nc1ccc(C(=O)CSC[C@H](NC(=O)CC[C@H](N)C(=O)O)C(=O)NCC(=O)O)cc1`, in assay [1], the period change was 0 h (inactive). The inhibition in assay [4] was -5% (inactive). The fluorescence ratio (interference) in assay [5] was 0.9 (inactive). The figures for the fold change in assay [6] (setting [9]) and in assay [6] (setting [10]) were 0.923 (inactive) and 1.4, respectively. For the same compound, the cell count came out at 5390 in assay [6] (setting [11]) and 5840 in assay [6] (setting [12]). In assay [7], the outcome was inactive. The z-score in assay [8] is -1.12 (inactive).

Regarding `[Li+]`, in assay [1], the period change was -0.09 h (inactive). Also, in assay [4], the inhibition is -1% (inactive). The fluorescence ratio (interference) in assay [5] is 1 (inactive). The values for the fold change in assay [6] (setting [9]) and in assay [6] (setting [10]) were 0.887 (inactive) and 0.586, respectively. Besides, the cell count in assay [6] (setting [11]) amounted to 9680; in assay [6] (setting [12]) it was 10900. For the same compound, the result in assay [7] was inactive. Also, the z-score in assay [8] is -0.05 (inactive).

For `NC(=O)c1ccccc1`, in assay [1], the period change is -0.185 h (inactive). The inhibition in assay [4] is 0% (inactive). Moreover, the fluorescence ratio (interference) in assay [5] was 1 (inactive). For the same compound, the fold change in assay [6] (setting [9]) is 0.988 (inactive); in assay [6] (setting [10]), 1.76. The cell count was determined as 9430 in assay [6] (setting [11]) and 9540 in assay [6] (setting [12]). Besides, the result in assay [7] was inactive. Further, in assay [8], the z-score was 0.385 (inactive).

As for `CN1CCCC1CCOC(C)(c1ccccc1)c1ccc(Cl)cc1` (stereo not drawn), the period change in assay [1] was 0.12 h (inactive). Besides, the inhibition in assay [4] is -3% (inactive). For the same compound, the fluorescence ratio (interference) in assay [5] was 1 (inactive). In addition, the fold change is 1.24 (inactive) in assay [6] (setting [9]) and 1.31 in assay [6] (setting [10]). Also, the cell count amounted to 4130 in assay [6] (setting [11]) and 3330 in assay [6] (setting [12]). Moreover, the outcome in assay [7] was inactive. Moreover, in assay [8], the z-score is -1.51 (inactive).

On to `CCCN(CCc1ccccc1)C1CCc2c(O)cccc2C1` (stereo not drawn), for which the period change in assay [1] was 0.095 h (inactive). Also, the inhibition in assay [4] was -4% (inactive). The fluorescence ratio (interference) in assay [5] is 1 (inactive). For the same compound, the fold change in assay [6] (setting [9]) was 0.964 (inactive); in assay [6] (setting [10]) it was 1.22. In addition, the cell count came to 5860 in assay [6] (setting [11]) and 6070 in assay [6] (setting [12]). Further, in assay [7], the compound was classed as inactive. The z-score in assay [8] is -1.21 (inactive).

Take `N[C@H](CO)C(=O)O`: the period change in assay [1] was -0.02 h (inactive). The inhibition in assay [4] was -3% (inactive). Also, in assay [5], the fluorescence ratio (interference) is 1 (inactive). For the same compound, the results for the fold change in assay [6] (setting [9]) and in assay [6] (setting [10]) were 0.97 (inactive) and 2.63, respectively. Moreover, the cell count in assay [6] (setting [11]) was determined as 10300; in assay [6] (setting [12]) it was 10600. The compound was called inactive in assay [7]. Besides, the z-score in assay [8] was 0.31 (inactive).

Turning to `O=C(O)Cc1c[nH]c2ccc(O)cc12`, the period change in assay [1] was -0.095 h (inactive). Moreover, the inhibition in assay [4] was -2% (inactive). For the same compound, the fluorescence ratio (interference) in assay [5] was 1 (inactive). Moreover, the values for the fold change in assay [6] (setting [9]) and in assay [6] (setting [10]) were 1.08 (inactive) and 0.669, respectively. In addition, the cell count came to 9930 in assay [6] (setting [11]) and 9210 in assay [6] (setting [12]). Moreover, the compound was called inactive in assay [7]. Besides, the z-score in assay [8] was 0.08 (inactive).

In the case of `CCCCCCCCCC[Si](C)(C)CCC(=O)NC(Cc1ccc(C)cc1)c1ccccc1` (stereo not drawn), in assay [1], the period change is 0.12 h (inactive). Further, the inhibition in assay [4] was -1% (inactive). The fluorescence ratio (interference) in assay [5] is 1 (inactive). Moreover, the fold change in assay [6] (setting [9]) was 1.02 (inactive); in assay [6] (setting [10]), 2.15. The cell count is 10100 in assay [6] (setting [11]) and 9990 in assay [6] (setting [12]). The compound was called inactive in assay [7]. In addition, in assay [8], the z-score was -0.33 (inactive).

The values above are taken from PubChem BioAssay.
